Data from PubChem BioAssay (NCATS).
Records with an inconclusive call do not appear. Active and inactive are the calls of the source. Unless noted, the call rests on the fitted dose curve; in most records, active means well fitted curve in the direction sought with a large enough effect; inconclusive means small, poorly fitted or top-dose-only effect, or another doubt; inactive means no such curve, though single readings can be large; an effect the other way counts as inactive or inconclusive.

How the values were obtained:
[1] = target: Glutathione peroxidase 1 (Homo sapiens) (UniProt P07203); test: Primary qHTS Assay for Inhibitors of Recombinant Selenoprotein Glutathione Peroxidase 1 (GPX1) (AID 1845191); further: nearly all actives have a fitted effect of over 65% in size; on activity, negative = inhibition: on the % scale 0 is the no-effect control and ±100 the full control effect
Procedure, shortened: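 GPX1 10 nM, GR 100 nM, GSH 1 mM, NADPH 0.5 mM, CHP 0.5 mM (final). 30-min cpd preincubation, RT. Ex340/Em450 read t=0, t=15 min.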

[2] = target: Phospholipid hydroperoxide glutathione peroxidase GPX4 (Homo sapiens) (UniProt P36969); test: Primary qHTS Assay for Inhibitors of Recombinant Selenoprotein Glutathione Peroxidase 4 (GPX4) (AID 1845192); further: nearly all actives have a fitted effect of over 65% in size
Procedure, shortened: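 qHTS, GR-coupled: GPX4 200 nM + cpd 30 min RT → GSH 1 mM, NADPH 0.5 mM, GR 100 nM → CHP 0.5 mM start; fluor 340/450 at t0 and t15 min; no-enzyme wells as control.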

[3] = target: Luciferin 4-monooxygenase (Photinus pyralis) (UniProt P08659); test: Primary firefly luciferase (FLuc) qHTS assay for identification of artifact compounds. (AID 1845220); conditions: outcome: dose series up to 54.1 µM; further: nearly all actives have a fitted effect of over 60% in size
Procedure, shortened: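 Reaction readout was CCD-imaged luminescence, taken 5 min after adding 10 nM purified firefly enzyme to compound-treated wells holding 10 uM luciferin and ATP in pH 7.6 buffer.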

[4] = Primary fluorescence-based thiol-reactive (MSTI) qHTS assay for identification of artifact compounds. (AID 1845221);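 further: thiol-reactive compounds lower the probe fluorescence signal; nearly all actives have a fitted effect of over 65% in size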
Procedure, shortened: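 Probe: MSTI 4 uM, PBS pH 7.4, 2% DMSO. Incubation 1 h, RT, light-protected. Readout fluorescence 525/598 nm.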

[5] = system: Nanoluciferase (engineered Oplophorus gracilirostris luciferase); test: Primary Nanoluciferase (NLuc) qHTS assay for identification of artifact compounds. (AID 1845222);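 further: NLuc secreted into diluted conditioned medium of S16 cells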
Procedure, shortened: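 Concentration-response data were obtained by luminescence after 5 min with Nano-Glo substrate at 1:100. The enzyme was diluted S16 NLuc-expressing cell medium, preincubated with compound for 15 min at RT. Curves were fitted with a 4-parameter Hill model.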

[6] = Primary redox qHTS assay for identification of artifact compounds. (AID 1845223);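 further: 0% = DMSO and 100% = reference compound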
Procedure, shortened: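 Redox-cycling detection via DTT (250 uM final) oxidation coupled to Amplex Red (25 uM)/HRP (250 mU/mL) in HBSS. 15 min preincubation plus 30 min after DTT, room temperature. Ex/Em 525/598 nm; 4-parameter Hill fit against DMSO and 10 uM DA3003.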

[7] = qHTS profiling for inhibitors of Plasmodium falciparum proliferation (AID 504749); further: nearly all actives have a fitted effect of over 60% in size; further: potency means the concentration at half of the fitted maximal effect;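 on activity, negative = inhibition: 0% = DMSO vehicle and full inhibition = artemisinin control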; conditions: P. falciparum in erythrocytes, SYBR Green DNA, 72 h
Procedure, shortened: (§1)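 Fluorescence of SYBR Green-bound parasite DNA, read at 485/535 nm, served as the growth measure. Infected erythrocytes were cultured with compound 72 h; artemisinin (0.29 uM) and DMSO wells defined the normalization range.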

3D7 = test: as above; conditions: P. falciparum in erythrocytes, SYBR Green DNA, 72 h; series mostly up to 28.7 µM
Procedure, shortened: as §1

[8] = target: Cytochrome P450 3A4 (Homo sapiens) (UniProt P08684); test: qHTS for inhibitors of CYP3A4 against the NCATS DSHEA and TCM libraries (AID 1919971);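 further: on the % scale 0 is the no-effect control and ±100 the full control effect; inhibition lowers luminescence from luciferin made by CYP3A4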
Procedure, shortened: (§2)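 Isoform-specific enzyme and substrate levels; enzyme-free wells as background. Reaction: 1x NADPH regenerating system, 30-45 min, room temperature, shielded from light; luminescent detection reagent added, 30 min.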

[9] = target: Cytochrome P450 2D6 (Homo sapiens) (UniProt P10635); test: qHTS for inhibitors of CYP2D6 against the NCATS DSHEA and TCM libraries (AID 1919972); further: on the % scale 0 is the no-effect control and ±100 the full control effect
Procedure, shortened: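 qHTS, concentration–response format with most substances from 19.5 nM. CYP2D6 + pro-luciferin substrate, 15 min with compound, then 1x NADPH regen, 30–45 min RT dark. Glo detection 30 min, luminescence. Quinidine control.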

[10] = target: Cytochrome P450 2C9 (Homo sapiens) (UniProt P11712); test: qHTS for inhibitors of CYP2C9 against the NCATS DSHEA and TCM libraries (AID 1919973);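 further: luminogenic pro-luciferin CYP2C9 substrate turned into luciferin with NADPH regeneration; on the % scale 0 is the no-effect control and ±100 the full control effect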
Procedure, shortened: as §2

[11] = KB-3-1 P-gp reporter qHTS against the NCATS DSHEA and TCM libraries (AID 1919975); further: 0% is about no effect
Procedure, shortened: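 Parental KB-3-1 cells, 500 cells/well, in DMEM with 10% FBS, exposed 72 h at 37 C to compounds in concentration-response. Viability read by CellTiter-Glo luminescence after 30 min at room temperature.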

[12] = qHTS Counterscreen for compound interference against the NCATS DSHEA and TCM libraries (AID 1919978); conditions: firefly luciferase detection reagent interference, luminescence;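 further: compounds preincubated with 1 µM D-luciferin or buffer before detection reagent; % of control where 0% means no effect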
Procedure, shortened: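 Firefly luciferase detection reagent was added after compounds (19.5 nM–39.8 uM final) had been incubated 15 min at room temperature with 1 uM D-luciferin or with 100 mM phosphate buffer alone. Luminescence was read after 30 min at room temperature.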

[13] = Dual reporter qHTS for agonist of Pregnane X Receptor (hPXR) against the NCATS DSHEA and TCM libraries: Fluorescence readout (AID 1920058); further: 0% is about no effect
Procedure, shortened: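 In this qHTS counter-read, reporter-bearing HepG2 cells in charcoal-stripped serum received substances for approximately 24 h before viability was assessed fluorometrically with CellTiter-Fluor.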

[14] = target: Nuclear receptor subfamily 1 group I member 2 (Homo sapiens) (UniProt O75469); test: Dual reporter qHTS for agonist of Pregnane X Receptor (hPXR) against the NCATS DSHEA and TCM libraries: Luminescence readout (AID 1920059); further: 0% is about no effect
Procedure, shortened: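 hPXR-LucHepG2 cells in phenol red-free DMEM with 5% charcoal-stripped FBS, 2000 cells/well, attached 5 h, then exposed 24 h at 37C to compounds; rifampicin as positive agonist control (2.8 nM–92 uM). Luciferase luminescence read.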

[15] = Dual reporter qHTS for antagonist of Pregnane X Receptor (hPXR) against the NCATS DSHEA and TCM libraries: Fluorescence Readout (AID 1920061); further: 0% is about no effect
Procedure, shortened: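 HepG2 hPXR-Luc, 2000 cells/well, charcoal-stripped FBS medium; 5 h attach; RIF 2 uM final; 24 h 37C/5% CO2; CellTiter-Fluor 1 h, fluor 405/540; ONE-Glo 30 min RT, lum.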

[16] = qHTS drug screen for cell cycle checkpoint inhibitors in PARPi-resistant BRCA-mutant ovarian cancer cell lines. (AID 1963452; calls by dose curve); conditions: PEO1/OlaR viability, CellTiter-Glo luminescence, 96 h, stronger effect = lower value
Procedure, shortened: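 PEO1, PEO4 and PEO1/OlaR ovarian cancer cells, 600 per well, exposed 96 h at 37C to a dilution series. Viability read by CellTiter-Glo luminescence, normalized to DMSO and empty wells; activity summarized as Z-AUC.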

[17] = at 28.7 µM (top of the series), parasite line A
[18] = at 28.7 µM (top of the series), parasite line B
[19] = measured here: PEO1 parental Z-AUC

Sequence of Phospholipid hydroperoxide glutathione peroxidase GPX4 (Homo sapiens) (P36969 whole entry, looked up): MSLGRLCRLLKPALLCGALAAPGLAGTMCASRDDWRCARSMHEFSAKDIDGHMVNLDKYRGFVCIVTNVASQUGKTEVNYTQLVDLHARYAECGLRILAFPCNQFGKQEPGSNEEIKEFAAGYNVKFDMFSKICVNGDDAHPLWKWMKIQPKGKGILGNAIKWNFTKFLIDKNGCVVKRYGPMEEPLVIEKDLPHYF
Sequence of Glutathione peroxidase 1 (Homo sapiens) (P07203 whole entry, looked up): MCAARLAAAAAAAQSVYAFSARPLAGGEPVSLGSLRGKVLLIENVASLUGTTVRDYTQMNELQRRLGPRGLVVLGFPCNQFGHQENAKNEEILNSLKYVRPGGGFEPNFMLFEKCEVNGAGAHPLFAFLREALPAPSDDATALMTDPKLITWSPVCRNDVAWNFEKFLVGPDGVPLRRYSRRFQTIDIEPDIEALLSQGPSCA
Sequence of Cytochrome P450 2C9 (Homo sapiens) (P11712 whole entry, looked up): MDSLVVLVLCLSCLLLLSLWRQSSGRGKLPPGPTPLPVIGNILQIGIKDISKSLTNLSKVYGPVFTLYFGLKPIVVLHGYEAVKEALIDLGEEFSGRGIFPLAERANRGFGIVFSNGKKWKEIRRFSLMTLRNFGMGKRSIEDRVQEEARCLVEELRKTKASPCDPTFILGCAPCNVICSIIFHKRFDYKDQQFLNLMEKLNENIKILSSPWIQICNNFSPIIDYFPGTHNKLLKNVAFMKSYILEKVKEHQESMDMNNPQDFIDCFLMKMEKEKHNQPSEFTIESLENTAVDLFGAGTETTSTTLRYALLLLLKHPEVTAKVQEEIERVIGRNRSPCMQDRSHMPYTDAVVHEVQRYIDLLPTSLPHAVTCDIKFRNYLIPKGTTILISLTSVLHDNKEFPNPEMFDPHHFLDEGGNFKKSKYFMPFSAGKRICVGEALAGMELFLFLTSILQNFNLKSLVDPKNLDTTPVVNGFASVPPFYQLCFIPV
Sequence of Cytochrome P450 2D6 (Homo sapiens) (P10635 whole entry, looked up): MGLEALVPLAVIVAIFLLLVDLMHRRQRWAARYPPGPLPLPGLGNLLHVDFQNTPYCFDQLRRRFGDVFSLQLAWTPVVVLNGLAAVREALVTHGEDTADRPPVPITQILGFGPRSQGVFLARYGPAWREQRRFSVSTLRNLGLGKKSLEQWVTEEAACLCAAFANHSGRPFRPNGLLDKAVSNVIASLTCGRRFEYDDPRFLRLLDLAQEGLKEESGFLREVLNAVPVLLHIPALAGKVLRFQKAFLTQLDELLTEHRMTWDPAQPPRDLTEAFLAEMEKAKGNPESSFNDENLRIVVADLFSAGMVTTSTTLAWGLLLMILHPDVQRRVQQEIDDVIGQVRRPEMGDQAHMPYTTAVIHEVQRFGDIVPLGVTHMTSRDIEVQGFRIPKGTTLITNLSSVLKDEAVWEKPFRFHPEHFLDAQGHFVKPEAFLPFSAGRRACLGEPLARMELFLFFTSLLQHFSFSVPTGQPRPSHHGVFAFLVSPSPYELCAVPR
Sequence of Nuclear receptor subfamily 1 group I member 2 (Homo sapiens) (O75469 whole entry, looked up): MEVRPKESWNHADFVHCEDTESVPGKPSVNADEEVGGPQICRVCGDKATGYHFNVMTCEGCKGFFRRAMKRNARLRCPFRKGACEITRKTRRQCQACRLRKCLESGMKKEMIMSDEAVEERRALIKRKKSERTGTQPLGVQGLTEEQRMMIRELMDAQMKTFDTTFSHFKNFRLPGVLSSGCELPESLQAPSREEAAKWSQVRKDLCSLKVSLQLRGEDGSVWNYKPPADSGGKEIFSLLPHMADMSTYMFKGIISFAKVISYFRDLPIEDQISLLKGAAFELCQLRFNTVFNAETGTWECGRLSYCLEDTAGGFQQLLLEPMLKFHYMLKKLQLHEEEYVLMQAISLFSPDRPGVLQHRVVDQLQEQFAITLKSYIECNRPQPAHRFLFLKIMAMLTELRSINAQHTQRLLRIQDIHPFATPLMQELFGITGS
Sequence of Cytochrome P450 3A4 (Homo sapiens) (P08684 whole entry, looked up, canonical isoform): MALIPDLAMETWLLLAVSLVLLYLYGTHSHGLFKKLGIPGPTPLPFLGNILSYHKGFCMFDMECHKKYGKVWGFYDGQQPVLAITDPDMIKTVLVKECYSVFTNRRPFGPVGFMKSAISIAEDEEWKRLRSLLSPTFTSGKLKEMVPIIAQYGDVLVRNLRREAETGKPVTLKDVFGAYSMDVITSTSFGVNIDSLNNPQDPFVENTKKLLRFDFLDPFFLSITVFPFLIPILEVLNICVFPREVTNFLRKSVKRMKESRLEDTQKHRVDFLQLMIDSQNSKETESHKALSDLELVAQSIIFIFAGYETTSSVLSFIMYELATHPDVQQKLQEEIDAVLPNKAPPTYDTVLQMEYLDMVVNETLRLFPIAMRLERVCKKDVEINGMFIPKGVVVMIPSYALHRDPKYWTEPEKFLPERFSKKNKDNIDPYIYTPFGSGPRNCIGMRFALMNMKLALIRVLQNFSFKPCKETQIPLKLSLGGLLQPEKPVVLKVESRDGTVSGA

O=C(OCCOCCO)c1ccccc1Nc1cccc(C(F)(F)F)c1
inactive: Potency [1] | Potency [2] | outcome [3] | Potency [4] | Potency [5] | outcome [6] | activity, negative = inhibition ([7]; at 12.8 µM (top of the series), parasite line A) 9.49% | activity, negative = inhibition ([7]; at 12.8 µM (top of the series), parasite line B) 3.82% | Potency (3D7)

CCCCCCCCCCCCCCCCCC(=O)OCC(O)CO (stereo unspecified)
inactive: Potency [1] | Potency [2] | activity, negative = inhibition [7, 17] 5.19% | activity, negative = inhibition [7, 18] 11.8%

CC[N+](CC)(CCNC(=O)C(=O)NCC[N+](CC)(CC)Cc1ccccc1Cl)Cc1ccccc1Cl
inactive: Potency [1] | Potency [2]
active: Potency ([7]; parasite line A) 1120 nM | Potency ([7]; parasite line B) 794 nM

Nc1ccc(C(=O)O)cc1
inactive: Potency [1] | Potency [2] | outcome [8] | outcome [9] | outcome [10] | outcome [11] | max response [12] -2.08% | outcome [13] | outcome [14] | outcome [15] | activity, negative = inhibition [7, 17] -7.02% | activity, negative = inhibition [7, 18] 4.76% | Potency (3D7)

Cc1ccc(C(=O)C(C)CN2CCCCC2)cc1 (stereo unspecified)
inactive: Potency [1] | Potency [2] | outcome [3] | Potency [4] | Potency [5] | outcome [6] | activity, negative = inhibition [7, 17] 1.87% | activity, negative = inhibition [7, 18] 6.22% | Potency (3D7)

C[C@]12CCC(=O)C=C1[C@@H]1C[C@@H]1[C@H]1[C@@H]3[C@@H]4C[C@@H]4[C@@]4(CCC(=O)O4)[C@@]3(C)CC[C@@H]12
0.636: Z-AUC [16, 19]
inactive: Potency [1] | Potency [2] | Z-AUC [16] 1.29
1.11: Z-AUC ([16]; measured here: PEO4 Z-AUC)

C[C@]12CC[C@@H]3c4ccc(O)cc4CC[C@H]3[C@@H]1C[C@@H](O)[C@@H]2O
inactive: Potency [1] | Potency [2] | Z-AUC [16] -0.032
0.00281: Z-AUC [16, 19]
0.225: Z-AUC ([16]; measured here: PEO4 Z-AUC)

CC(=O)O[C@]1(C(C)=O)CC[C@H]2[C@@H]3C[C@H](C)C4=CC(=O)CC[C@]4(C)[C@H]3CC[C@@]21C
inactive: Potency [1] | Potency [2] | outcome [3] | Potency [4] | Potency [5] | outcome [6] | Z-AUC [16] -1.26
-0.257: Z-AUC [16, 19]
0.0735: Z-AUC ([16]; measured here: PEO4 Z-AUC)

Oc1ccc(Cl)c2cccnc12
inactive: Potency [1] | Potency [2] | activity, negative = inhibition [7, 17] -27%

O=c1[nH]c(=O)n([C@H]2C[C@H](O)[C@@H](CO)O2)cc1C(F)(F)F
-0.928: Z-AUC [16, 19]
inactive: Potency [1] | Potency [2] | Z-AUC [16] -0.642
-0.403: Z-AUC ([16]; measured here: PEO4 Z-AUC)

CC(C)(CO)[C@@H](O)C(=O)NCCCO
inactive: Potency [1] | Potency [2] | activity, negative = inhibition [7, 17] 10.4% | activity, negative = inhibition [7, 18] -1.02% | Potency (3D7)
